Screens as filed in PubChem.
DPM-DC inhibit – S. pneumoniae DPM-DC inhibition; 65,000 tested, 0.49% active; purified DPM-DC, PK/LDH coupled NADH fluorescence; calls only at 10 µM; AID 556;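 active = the 320 compounds with the highest percent inhibition in the single-dose primary screen, excluding strongly autofluorescent ones, cut at about 32% in these data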;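 note: kinetic rate of NADH fluorescence loss reporting ADP formed by the decarboxylase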
Spn PMK inh – blocks S. pneumoniae phosphomevalonate kinase; purified PMK, PK/LDH-coupled NADH absorbance 340 nm; inhibition, % at 10 µM; 65,000 tested, 0.49% active; AID 539;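 active = top-ranked compounds by inhibition in the single 10 µM screen, taking a fixed number of the strongest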;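 note: 0% = full reaction with DMSO carrier and 100% = background rate without enzyme reaction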
NADH coupling – inhibition of NAD/NADH coupling enzymes, library profiling; coupled PK/LDH NADH assays, four targets; 65,000 tested, 0.02% active; IC50, µM (top dose mostly 10 µM), inactives show at the highest dose inhibition; AID 774;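 active = single-dose screening hits from any of four coupled enzyme assays that gave an IC50 when retested across doses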;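 note: the DPM-DC format reads NADH fluorescence rather than 340 nm absorbance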
Abs 340nm – compounds absorbing at 340 nm; fold change at 10 µM; AID 708; 65,000 tested, under 10 active; compound absorbance at 340 nm, fold over control;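 active = at 10 µM dose, initial 340 nm absorbance at least 2 fold that of control wells; inactive = change under 2 fold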;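 note: initial absorbance extrapolated from kinetic A340 decline of NADH oxidation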
Autofluor 339 – intrinsic fluorescence of library compounds, ex339/em460 – biochemical, MLSMR library, data from DPM-DC assay, artefact control, profiling panel; compound autofluorescence, ex339/em460 nm, NADH buffer; hits give high values; 1 = no-compound wells, NADH background; fluorescence fold increase at 10 µM; 65,000 tested, 5.5% active; AID 709;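 active = at 10 µM, mean starting fluorescence two-fold or more over control wells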;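 note: signal is the first read of a kinetic run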
MK inhibit – blocks S. pneumoniae mevalonate kinase; purified MK, PK/LDH-coupled NADH absorbance 340 nm; inhibition, % at 10 µM; 65,000 tested, 0.48% active;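 active = ranked among the strongest by inhibition in the single 10 µM screen, a fixed top-ranked set picked for dose follow-up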
Numbers without * were called inactive; i = inactive; . = no result shown; + = active, no number. The list is not random: actives were taken first. Their share in the collection is about 6.5%.

SMILES	DPM-DC inhibit	Spn PMK inh	NADH coupling	Abs 340nm	Autofluor 339	MK inhibit
COc1ccccc1N1CCN(CC(O)COc2ccc3c(C)cc(=O)oc3c2)CC1 (stereo not given)	i	0	6%	1.1	1.8	3
O=C(Nc1ccccc1)C1CC=CCC1C(=O)OCC1CCCO1 (stereo not given)	i	7	4%	1	1	1
Cc1ccc2cc3cc(C(=O)NCc4ccco4)oc3nc2c1	.	11	8%	1.2	4.6*	5
Cn1c(C(=O)N2COCC2(C)C)cc2c(=O)n3ccccc3nc21	.	10	9%	1.1	5*	8
COc1ccc2[nH]c(=O)c(CN(C(=O)c3ccncc3)C(C)C)cc2c1	i	11	5%	1	1.7	1
Cc1cc(NC(=O)c2ccc(NC(=O)C(C)Oc3ccccc3)cc2)no1 (stereo not given)	i	5	7%	1	1.1	6
Nc1c(S(=O)(=O)c2cccs2)c2nc3ccccc3nc2n1CC1CCCO1 (stereo not given)	.	10	4%	1	3*	9
O=C1CCC(C(=O)N(Cc2ccco2)C2(C(=O)NC3CCCC3)CCCCC2)N1 (stereo not given)	+	0	5%	1	1.1	0
CC1CN(Cc2nc3c(c(=O)n(C)c(=O)n3C)n2Cc2ccc(Cl)cc2)CC(C)O1 (stereo not given)	i	9	4%	1	1.1	3
CCn1cc(C(=O)O)c(=O)c2cc(F)c(N3CCN(C(=O)Nc4ccccc4)CC3)cc21	i	0	4%	1	1.7	0
Cc1ccc(OCCN2C(=O)OC(C)(C)C2(C)O)cc1 (stereo not given)	i	13	6%	0.98	1.1	4
CCOC(=O)C1CCN(C(=O)c2cc3cc4cc(OC)ccc4nc3o2)CC1	.	11	6%	1	5.1*	0
COC(=O)C(C)Oc1ccc2c3c(c(=O)oc2c1)CCCCC3 (stereo not given)	.	2	1%	1	3*	0
Cc1ccc2[nH]c(=O)c(CN(CCN3CCOCC3)C(=O)Nc3ccccc3F)cc2c1	i	13	6%	1	1.5	+
COc1ccc(C(NC(=O)CNC(C)=O)C(=O)Nc2ccc3c(c2)OCCO3)cc1 (stereo not given)	i	13	12%	0.98	0.89	11
CCCc1cc(=O)oc2cc(C)cc(OCC(=O)O)c12	.	0	2%	1.1	3.9*	4
COc1cccc(CN2CCCC(C(=O)N3CCCCC3)C2)c1OC (stereo not given)	i	8	3%	1	1.2	0
CN1CCN(c2ccccc2NC(=O)C(Cc2ccccc2)n2cccc2)CC1 (stereo not given)	i	19	6%	1.1	1.1	0
O=C(Nc1ccc(-c2nc3cccnc3s2)cc1)c1ccc(Br)o1	.	9	6%	1.1	2.2*	3
COc1ccc(OC)c(S(=O)(=O)NCCc2ccccc2)c1	i	4	6%	1	1.1	11
CCOC(=O)Cc1c(C)c2ccc(N(CC)CC)cc2oc1=O	.	15	12%	1	4.4*	9
O=C(Nc1ccon1)c1cnc2sccn2c1=O	i	0	8%	1.1	3.2*	5
Nc1nnc(-c2cc3ccccc3oc2=O)s1	.	6	5%	1	3*	7
CC(C)NC(=O)c1ccccc1NC(=O)CN(c1ccc2c(c1)OCO2)S(C)(=O)=O	i	1	1%	1.1	1.1	1
CCC(=O)N1CCCc2cc(S(=O)(=O)N3CCN(c4ccccn4)CC3)ccc21	i	9	7%	0.98	1.1	11
SMILES	DPM-DC inhibit	Spn PMK inh	NADH coupling	Abs 340nm	Autofluor 339	MK inhibit
COC(=O)Cn1c(CCS(=O)(=O)c2ccc(C)cc2)nc2ccccc21	i	9	3%	0.96	0.98	0
Cn1cc(SCC(=O)NCc2ccc3c(c2)OCO3)c2ccccc21	i	8	8%	1	1.1	3
Cc1cc(=O)oc2cc(OCC(O)CN3CCN(c4ccccc4)CC3)ccc12 (stereo not given)	i	5	8%	1.1	3.4*	0
Cc1nonc1NC(=O)Nc1cccnc1	i	10	5%	0.99	1.1	4
CC(C)C(NC(=O)C1CCCCC1)C(=O)NC1CCN(Cc2ccccc2)CC1 (stereo not given)	i	5	3%	0.98	1.1	3
CCOC(=O)N1CCC(NC(=O)c2cc(C(=O)NC3CCCC3)ccc2CO)CC1	i	9	2%	0.98	1	4
CCOC(=O)c1cccc(NC(=O)c2cc3sccc3n2C)c1	i	13	7%	0.99	1.1	6
CC(C)(C)NCc1cccn1-c1sc2c(c1C#N)CCCC2	i	0	16%	1.1	1.1	49*
O=C1CCCC2=C1C(c1ccco1)Nc1ccc3ccccc3c12 (stereo not given)	.	6	7%	1	2.2*	8
CCOC(=O)N1CCN(S(=O)(=O)c2ccc3[nH]cc(C(=O)O)c(=O)c3c2)CC1	i	17	10%	1.1	2.4*	3
COC(=O)C1=CN(C(C)C)C=C(C(=O)OC)C1c1cc2c(cc1Br)OCO2	i	4	5%	1	2*	7
Cc1ccc(S(=O)(=O)Cn2nnnc2C(c2ccc(F)cc2)N2CCC(C(N)=O)CC2)cc1 (stereo not given)	i	16	8%	0.98	1	8
CCOC(=O)c1[nH]c2ccc(OC)cc2c1NC(=O)CN1CCSCC1	.	14	12%	1.1	3.9*	10
CCOC(=O)c1cnn2c(C)cc(-c3ccc(F)cc3)nc12	.	5	3%	1.1	2.2*	0
COc1cccc(C2/C(=C(\O)c3c(C)nc4c(C)cccn34)C(=O)C(=O)N2CCCN(C)C)c1 (stereo not given)	i	0	1%	1.1	1.1	3
COc1ccc(OC)c(NC(=O)c2c(NC(=O)CNCc3ccco3)sc3c2CCC3)c1	.	0	0%	1.1	2.3*	0
Cc1nn(-c2ccc(F)cc2)c2sc(C(=O)OC3CCOC3=O)cc12 (stereo not given)	.	0	3%	1	2.1*	5
O=c1[nH]c(CSc2nnc(-c3ccncc3)n2Cc2ccco2)nc2ccccc12	i	15	7%	0.99	1.1	4
CN(C)c1cc(NC(=O)CN2CCOCC2)c2ccccc2n1	.	0	3%	1	1.8	4
O=C1NC(c2ccccc2Cl)Nc2ccccc21 (stereo not given)	.	9	5%	1	5*	1
CCOC(=O)c1[nH]c(C)c(C(=O)OCC)c1C	i	0	0%	1	1.1	0
CCCCCn1c(SCC#N)nc2cc(C(=O)NCC3CCCO3)ccc2c1=O (stereo not given)	+	6	14%	1.1	0.72	0
O=C1Nc2ccccc2C12Nc1ccccc1-c1nc3ccccc3n12 (stereo not given)	i	5	2%	1.1	1.3	2
